Measurements as given in PubChem BioAssay (NCATS).
Inconclusive results are not listed. Activity calls are given as the source filed them. Calls follow the shape of the dose curve; as a rule, active = well fitted cell-killing curve with a large enough effect; inconclusive = small, poorly fitted or top-dose-only effect, or effect the other way; inactive = flat fitted curve, though single readings scatter.

Key:
Assay in all cases: Primary qHTS to identify gynecologic anti-cancer compounds using libraries of approved drugs and bioactive compounds (AID 1345084); also: nearly all actives have a fitted effect of over 55% in size
C33A = conditions: Gynecologic cancer cell panel viability, ATPlite luminescence, 48 h; series mostly up to 57.5 µM
Summary of the method: (§1)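 Cells, 1,000 per well, plated 16 h, then exposed 48 h at 37 C to compounds. Viability by ATPlite luminescence after 15 min at room temperature.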

CAOV3 = conditions: Gynecologic cancer cell panel viability, ATPlite luminescence, 48 h; series mostly up to 57.5 µM
Summary of the method: as §1

HeLa = conditions: Gynecologic cancer cell panel viability, ATPlite luminescence, 48 h; series mostly up to 57.5 µM
Summary of the method: as §1

Hek293T = conditions: Gynecologic cancer cell panel viability, ATPlite luminescence, 48 h, control line for the selectivity index; series mostly up to 57.5 µM
Summary of the method: as §1

JEG-3 = conditions: Gynecologic cancer cell panel viability, ATPlite luminescence, 48 h; series mostly up to 57.5 µM
Summary of the method: as §1

OV90 = conditions: Gynecologic cancer cell panel viability, ATPlite luminescence, 48 h; series mostly up to 57.5 µM
Summary of the method: as §1

Es-2 = conditions: Gynecologic cancer cell panel viability, ATPlite luminescence, 48 h; series mostly up to 57.5 µM
Summary of the method: as §1

CASKI = conditions: Gynecologic cancer cell panel viability, ATPlite luminescence, 48 h; series mostly up to 57.5 µM
Summary of the method: as §1
% is scaled to controls: 0 for no effect and ±100 for the full control effect; potency is read from the fitted curve at half-maximal effect.

CN(C)c1cccc(Oc2cnc(Nc3cccc(O)c3)nc2)c1
inactive: Potency (C33A) | Potency (CAOV3) | Potency (HeLa) | Potency (Hek293T) | Potency (JEG-3) | Potency (OV90)

COC1=CC(=O)C[C@@H](C)[C@@]12Oc1c(Cl)c(OC)cc(OC)c1C2=O
inactive: Potency (C33A) | Potency (CAOV3) | Potency (Es-2) | Potency (OV90)

Cc1ccc(O)cc1Nc1ccnc(Nc2cccc(C(N)=O)c2)n1
inactive: Potency (C33A) | Potency (CAOV3) | Potency (JEG-3)

COC(=O)C1=COC(O[C@@H]2O[C@H](CO[C@@H]3O[C@H](COC(=O)/C=C\c4ccc(O)cc4)[C@@H](O)[C@H](O)[C@H]3O)[C@@H](O)[C@H](O)[C@H]2O)C2C(CO)=CCC12 (some centres undefined)
inactive: Potency (C33A) | Potency (CAOV3) | Potency (OV90)

CCCC1(CCC)CCC2(CCN(CCCN(CC)CC)C2)CC1
active: Potency (C33A) 6.31 µM | Potency (CASKI) 8.91 µM | Potency (Es-2) 10 µM | Potency (HeLa) 7.08 µM | Potency (Hek293T) 8.91 µM | Potency (JEG-3) 5.62 µM | Potency (OV90) 7.08 µM

C=C1CC[C@H]2C(=C)CC[C@H]3C(=C)C(=O)O[C@@H]3[C@@H]12
inactive: Potency (C33A) | Potency (CASKI) | Potency (Es-2) | Potency (HeLa) | Potency (Hek293T) | Potency (JEG-3) | Potency (OV90)

COC(=O)CC1OC(C)C2=C(O)c3c(O)cccc3C(=O)C23OC13 (centres undefined)
active: Potency (C33A) 12.6 µM | Potency (CAOV3) 3.55 µM | Potency (Es-2) 10 µM | Potency (Hek293T) 10 µM | Potency (OV90) 10 µM

CN(C)CCN(Cc1ccccc1)C(=O)c1cc(-c2ccc(F)cc2)n2nc(C(C)(C)C)cc2n1
inactive: Potency (C33A) | Potency (CASKI) | Potency (Es-2) | Potency (HeLa) | Potency (Hek293T) | Potency (JEG-3)

CC(=O)O[C@H]1CC[C@]2(C)[C@H]3CC[C@]4(C)Oc5oc(C)cc(=O)c5C[C@H]4[C@]3(C)CC[C@H]2C1(C)C
inactive: Potency (C33A) | Potency (CASKI) | Potency (Es-2) | Potency (HeLa) | Potency (Hek293T) | Potency (JEG-3) | Potency (OV90)

O=C(NCc1ccccc1)c1ccc2c(=O)n(-c3cccc(C(F)(F)F)c3)c(=S)[nH]c2c1
inactive: Potency (C33A) | Potency (CASKI) | Potency (Es-2) | Potency (HeLa) | Potency (Hek293T) | Potency (JEG-3) | Potency (OV90)

C=CC(=O)N1CCN(C(=O)CNc2cc(-c3ccccc3Cl)c(Cl)cc2OC)CC1
inactive: Potency (C33A) | Potency (CASKI) | Potency (Es-2) | Potency (HeLa) | Potency (Hek293T) | Potency (JEG-3) | Potency (OV90)

NCC1CCN(c2nccc(-c3ccc4ccccc4c3)n2)CC1
inactive: Potency (Es-2) | Potency (JEG-3) | Potency (OV90)
active: Potency (C33A) 28.2 µM | Potency (CAOV3) 28.2 µM | Potency (HeLa) 14.1 µM

NC(=O)c1cccc2[nH]c(-c3ccc(C4CCCN4)cc3F)nc12 (centres undefined)
active: Potency (C33A) 17.8 µM | Potency (CAOV3) 10 µM | Potency (Es-2) 15.8 µM | Potency (Hek293T) 12.6 µM | Potency (JEG-3) 11.2 µM

COc1ccc2cc3c(NC(=O)c4ccco4)nn(C)c3nc2c1
inactive: Potency (C33A) | Potency (CASKI) | Potency (Es-2) | Potency (HeLa) | Potency (Hek293T) | Potency (JEG-3)

CCCc1cc(C)[nH]c(=O)c1CNC(=O)c1cc(-c2ccc(N3CCN(C(C)C)CC3)nc2)cc2c1cnn2C(C)C
inactive: Potency (C33A) | Potency (CASKI) | Potency (Es-2) | Potency (HeLa) | Potency (Hek293T)

Cn1ncc(Cl)c1-c1cc(C(=O)N[C@H](CN)Cc2cccc(F)c2)sc1Cl
active: Potency (C33A) 11.2 µM | Potency (Hek293T) 2.82 µM
inactive: Potency (CAOV3)

COc1cc(N2CCOCC2)ccc1NC(=O)c1csc(-c2cccnc2)n1
inactive: Potency (C33A) | Potency (CASKI) | Potency (Es-2) | Potency (HeLa) | Potency (Hek293T) | Potency (JEG-3)

C[C@H](Oc1cc(-c2cnn(C3CCNCC3)c2)cnc1N)c1c(Cl)ccc(F)c1Cl
inactive: Potency (C33A) | Potency (CASKI) | Potency (Es-2) | Potency (HeLa) | Potency (Hek293T) | Potency (JEG-3)

O=C(Nc1ccc(-n2nc(C(F)(F)F)cc2C(F)(F)F)cc1)c1ccncc1F
inactive: Potency (C33A) | Potency (CASKI) | Potency (Es-2) | Potency (HeLa) | Potency (Hek293T) | Potency (JEG-3) | Potency (OV90)

NC(=O)c1cnc(N[C@@H]2CCCC[C@H]2N)nc1Nc1cccc(-n2nccn2)c1
inactive: Potency (C33A) | Potency (CASKI) | Potency (Es-2) | Potency (HeLa) | Potency (Hek293T) | Potency (JEG-3)

COC(=O)C[C@H]1[C@]2(C)C3=C(C)[C@H](c4ccoc4)C[C@H]3O[C@@H]2[C@H](O)C2[C@](C)(C(=O)OC)C=CC(=O)[C@@]21C (some centres undefined)
inactive: Potency (C33A) | Potency (CASKI) | Potency (Es-2) | Potency (HeLa) | Potency (Hek293T) | Potency (JEG-3) | Potency (OV90)

CC(=O)O[C@H]1C[C@H](OC(C)=O)[C@]2(C)[C@H](CC[C@@]34O[C@@H]3C3=C(C)C(=O)O[C@@H]3C[C@H]42)C1(C)C
inactive: Potency (C33A) | Potency (CASKI) | Potency (Es-2) | Potency (HeLa) | Potency (Hek293T) | Potency (JEG-3) | Potency (OV90)

Cc1cc(C(C)Nc2ccccc2C(=O)O)c2nc(N3CCOCC3)cc(=O)n2c1 (centres undefined)
inactive: Potency (C33A) | Potency (CAOV3) | Potency (Es-2) | Potency (HeLa) | Potency (OV90)

C/C=C(/C)C(=O)O[C@H]1[C@H](OC(=O)/C(C)=C\C)[C@@]23C(CC1(C)C)[C@]1(CCC4[C@@]5(C)CC[C@H](O[C@@H]6O[C@H](C(=O)O)[C@@H](O)[C@H](O[C@@H]7O[C@H](CO)[C@H](O)[C@H](O)[C@H]7O[C@@H]7O[C@@H](C)[C@H](O)[C@@H](O)[C@H]7O[C@@H]7OC[C@@H](O)[C@H](O)[C@H]7O)[C@H]6O[C@@H]6O[C@H](CO)[C@H](O)[C@H](O)[C@H]6O)C(C)(C)C5CC[C@@]4(C)[C@]1(C)C[C@H]2O)O[C@H]3O (some centres undefined)
inactive: activity change, negative = cytotoxicity (C33A) -26.4% [at 6.55 µM] | activity change, negative = cytotoxicity (CASKI) -8.52% [at 6.55 µM] | activity change, negative = cytotoxicity (Es-2) 0.581% [at 6.55 µM] | activity change, negative = cytotoxicity (HeLa) 16.8% [at 6.55 µM]

COc1ccc(C[C@H]2COC(=O)[C@@H]2Cc2ccc(O[C@@H]3O[C@H](CO)[C@@H](O)[C@H](O)[C@H]3O)c(OC)c2)cc1OC
inactive: Potency (C33A) | Potency (CAOV3) | Potency (Es-2) | Potency (HeLa) | Potency (JEG-3) | Potency (OV90)

CN1CCC(NC(=O)c2cc(-c3c(O)cc(O)cc3Oc3ccc([N+](=O)[O-])cc3)on2)CC1
active: Potency (C33A) 0.708 µM | Potency (CAOV3) 0.398 µM | Potency (Hek293T) 1 µM
inactive: Potency (HeLa)

Cc1[nH]c(/C=C2\C(=O)Nc3cc(-c4ccccc4)ccc32)c(C)c1CCC(=O)O
inactive: Potency (C33A) | Potency (CAOV3) | Potency (JEG-3) | Potency (OV90)

CCC(C)CC(=O)OC1C(=O)C(CO)=CC(O)C1C(C)C (centres undefined)
active: Potency (C33A) 31.6 µM | Potency (CASKI) 28.2 µM

CCOc1nc(NC(=O)Cc2cc(OC)ccc2OC)cc(N)c1C#N
inactive: Potency (C33A) | Potency (CASKI) | Potency (Es-2) | Potency (HeLa) | Potency (Hek293T) | Potency (JEG-3) | Potency (OV90)

C=C(C)[C@@H]1CC[C@]2(C(=O)O)CC[C@]3(C(=O)O)[C@H](CCC4[C@@]5(C)CCC(=O)C(C)(C)C5CC[C@]43C)C12 (some centres undefined)
inactive: Potency (C33A) | Potency (CASKI) | Potency (Es-2) | Potency (HeLa) | Potency (Hek293T) | Potency (JEG-3) | Potency (OV90)

NCC(CNc1nc(Nc2cccc(NC(=O)N3CCCC3)c2)ncc1I)C(=O)c1cccs1 (centres undefined)
inactive: Potency (C33A) | Potency (CASKI) | Potency (Es-2) | Potency (HeLa) | Potency (Hek293T) | Potency (JEG-3) | Potency (OV90)

CNC(=O)[C@@H](c1ccccc1)N1CCc2cc(OC)c(OC)cc2[C@@H]1CCc1ccc(C(F)(F)F)cc1
inactive: Potency (C33A) | Potency (CASKI) | Potency (Es-2) | Potency (HeLa) | Potency (Hek293T) | Potency (JEG-3) | Potency (OV90)

C/C=C(/C)C(=O)O[C@@H]1C[C@@H](OC(=O)CC(C)C)C2(C)C3C(=O)C=C(C)C2C3C1(C)C (some centres undefined)
inactive: Potency (C33A) | Potency (CASKI) | Potency (Es-2) | Potency (HeLa) | Potency (Hek293T) | Potency (JEG-3) | Potency (OV90)

Cc1nc(Nc2ccc(F)cc2)nc(N2CCc3ccccc3C2C)c1C (centres undefined)
inactive: Potency (C33A) | Potency (CASKI) | Potency (Es-2) | Potency (HeLa) | Potency (Hek293T) | Potency (JEG-3) | Potency (OV90)

Cc1c(C(=O)NCc2cccnc2)nn(-c2ccc(Cl)cc2Cl)c1-c1ccc(Cl)cc1
inactive: Potency (C33A) | Potency (CASKI) | Potency (Es-2) | Potency (HeLa) | Potency (Hek293T) | Potency (JEG-3) | Potency (OV90)

CC(=O)O[C@@H]1C2=C(O)C(=O)[C@](C)(OC(C)=O)C(=O)C2=CO[C@@]12O[C@@H](C)CC[C@H]2OC(C)=O
inactive: Potency (C33A) | Potency (CASKI) | Potency (Es-2) | Potency (HeLa) | Potency (Hek293T) | Potency (JEG-3) | Potency (OV90)

CC1(C)CN(C(=O)c2ccc(-c3cccc4nc(NC(=O)C5CC5)nn34)cc2)C1
inactive: Potency (C33A) | Potency (CASKI) | Potency (Es-2) | Potency (HeLa) | Potency (Hek293T) | Potency (JEG-3) | Potency (OV90)

CC(=O)CC(=O)Nc1ccc(Cl)c(C(F)(F)F)c1
inactive: Potency (C33A) | Potency (CASKI) | Potency (Es-2) | Potency (HeLa) | Potency (Hek293T) | Potency (JEG-3) | Potency (OV90)

CCO[C@H]1CN(C2CCC(O)(c3ccc4c(c3)OCO4)CC2)C[C@@H]1NC(=O)CNC(=O)c1cccc(C(F)(F)F)c1 (some centres undefined)
inactive: Potency (C33A) | Potency (CASKI) | Potency (Es-2) | Potency (HeLa) | Potency (Hek293T) | Potency (JEG-3) | Potency (OV90)

N#Cc1cc(-c2ccnc(Nc3ccc(N4CCOCC4)cc3)n2)ccc1OC1CCOCC1
inactive: Potency (C33A) | Potency (CASKI) | Potency (Es-2) | Potency (HeLa) | Potency (Hek293T) | Potency (JEG-3) | Potency (OV90)

CC(NC(=O)Cc1cc(F)cc(F)c1)C(=O)NC1C(=O)N(C)c2ccccc2-c2ccccc21 (centres undefined)
inactive: Potency (C33A) | Potency (CASKI) | Potency (Es-2) | Potency (HeLa) | Potency (Hek293T) | Potency (JEG-3) | Potency (OV90)

CN[C@@H]1[C@H](O[C@H]2[C@H](O[C@@H]3[C@@H](O)[C@H](O)[C@@H](N=C(N)N)[C@H](O)[C@H]3N=C(N)N)O[C@@H](C)[C@]2(O)CO)O[C@@H](CO)[C@H](O)[C@H]1O
inactive: Potency (C33A) | Potency (CASKI) | Potency (Es-2) | Potency (HeLa) | Potency (Hek293T) | Potency (JEG-3) | Potency (OV90)
